Screening results: PubChem BioAssay, several laboratories
LGR2 antag – inhibitors of bursicon-induced Drosophila LGR2 receptor cAMP signaling; HEK293 LGR2, CRE-luciferase, bursicon-stimulated, 4 h; inhibition, % at 9.99 µM; 0.35% of 380,000 active;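 active means drop in luminescence signal, shown as inhibition above about 50% in the replicate tests, limit read from the data, passing the limit was not always enough; inconclusive means probably only some replicates passing the limit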;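 further: agonist challenge used bursicon conditioned medium at about half maximal strength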
HSP90 refold inh – HSP90 refolding inhibition in rabbit reticulocyte lysate; inhibition, % at 5.6 µM; 0.91% of 290,000 active; luciferase refolding luminescence, 3 h;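 active means inhibition above the screen-wide mean plus 3 SD, computed separately per campaign, cut at about 16% in these data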;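 further: 0% = DMSO wells and 100% = 60 µM geldanamycin wells; inhibitors lower the luminescence because luciferase stays unfolded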
TROY NFkB inh – inhibitors of TROY-dependent NF-kB signaling | Q293 LMP1-TROYcd NF-kB luciferase reporter, 4 h | AID 1347056 | 0.98% of 360,000 active | inhibition, % at 10 µM;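 active means compounds whose plate-normalised and pattern-corrected inhibition of the luciferase reporter signal at the single screening dose is 50% or more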
TWEAK-Fn14 inh – TWEAK-Fn14 signaling inhibition. AID 1159606. TWEAK-stimulated Fn14 reporter cells, luciferase luminescence, 8 h. 2% of 360,000 active. inhibition, % at 10 µM; in the data active means inhibition above about 50%
* hit, by the source's call; u = inconclusive; x = no result given; ! = repeats disagree. Only some compounds are listed: those with a hit (about 2.2% of all), similar ones and a draw of the others.

SMILES | LGR2 antag | HSP90 refold inh | TROY NFkB inh | TWEAK-Fn14 inh
CCN(CC)S(=O)(=O)c1ccc(/C=C/C(=O)Nc2ccc(Br)cc2F)cc1 | 22 | -1 | 48 | 74*
CCCCCc1ccc(OCCOCCn2c[n+](C)c3ccccc32)c(CCCCC)c1 | x | 4 | 52* | 89*
COc1ccc(S(=O)(=O)Nc2ccccc2C(=O)Nc2nc(-c3ccc(F)cc3)cs2)cc1OC | 25 | -9 | 59* | 92*
COc1ccc(S(=O)(=O)N(C)C[C@H]2Oc3ccc(NC(=O)c4ccncc4)cc3C(=O)N([C@@H](C)CO)C[C@@H]2C)cc1 | 23 | x | x | x
CN(c1ccccc1)c1ccc(/C=C(/CCC(=O)O)c2nc3ccccc3s2)cc1[N+](=O)[O-] | 18 | x | 57* | 42
CCC(C)C(=O)Nc1nc(C)c(-c2csc(Nc3ccccc3OC)n2)s1 (stereo not drawn) | -10 | 3 | -24 | -2
O=C(C[C@H]1CC[C@@H](NC(=O)Nc2ccc3c(c2)OCO3)[C@@H](CO)O1)NCc1ccc(F)cc1 | -23 | x | x | x
Nc1cc2c(cc1[N+](=O)[O-])-c1ccccc1C2=NO | 0 | x | 43 | 72*
COc1ccc(/C=C2\COc3ccccc3C2=O)c(OC)c1 | -50 | 0 | -55 | 17
Cc1csc(SCC(=O)c2c(N)n(CC(C)C)c(=O)n(C)c2=O)n1 | -5 | 3 | 21 | 52*
Cc1ccc(C(C(=O)NCc2ccccc2)N(Cc2cccs2)C(=O)c2ccc3c(c2)OCCO3)cc1 (stereo not drawn) | 32 | 0 | 15 | 54*
COc1ccc(C(=O)NC(=C(Cl)Cl)S(=O)(=O)c2ccc(C)cc2)cc1 | -11 | 3 | -6 | 45
O=C(O)CCSc1nc2ccccc2s1 | -10 | 12 | 69* | 92*
O=C(NC(=S)Nc1ccc2ncccc2c1)c1ccccc1 | -30 | -2 | 64* | -4
Cc1cccc(/C=C/c2ccccc2)n1 | -66 | x | -49 | -8
CC(=O)Oc1ccc2c3c(c(=O)oc2c1C)CCCC3 | -11 | -3 | 1 | 12
Cc1ccc(Nc2nc(CSc3nnc(-c4ccncc4)n3C)cs2)cc1 | 10 | 5 | 41 | 53*
C[C@@H]1CN([C@@H](C)CO)C(=O)Cc2cc(NC(=O)NC3CCCCC3)ccc2O[C@H]1CN(C)C(=O)Nc1cccc2ccccc12 | 10 | x | x | x
C[C@@H](O)C#Cc1cnc2c(c1)C(=O)N([C@@H](C)CO)C[C@H](C)[C@H](CN(C)C(=O)CN1CCOCC1)O2 | -3 | x | x | x
COc1cccc(-c2nnc(SC(C(=O)c3c[nH]c4ccccc34)c3ccccc3)n2C)c1 (stereo not drawn) | 5 | 1 | 25 | 51*
O=[N+]([O-])c1cc([N+](=O)[O-])c2oc(-c3ccccc3)c(Br)c2c1O | x | -6 | 69* | 36
COc1cc(C2/C(=C(\O)c3ccc4c(c3)CC(C)O4)C(=O)C(=O)N2CC2CCCO2)cc(OC)c1OC (stereo not drawn) | 12 | 5 | 7 | 8
C[C@H](CO)N1C[C@H](C)[C@H](CN(C)C(=O)Nc2ccc3c(c2)OCO3)OCCCC[C@H](C)Oc2ccc(NC(=O)C3CCCCC3)cc2C1=O | 57* | x | x | x
Cc1ccc(C(=O)/C=C/c2cn(CN3CCN(C)CC3)c3ccccc23)cc1 | -85 | 5 | -37 | 9
O=c1[nH]c(-c2ccccc2F)nc2c1sc(=S)n2Cc1ccccc1 | -10 | 2 | 58* | 61*
SMILES | LGR2 antag | HSP90 refold inh | TROY NFkB inh | TWEAK-Fn14 inh
CCOC(=O)NCc1ccc(S(=O)(=O)Nc2ccc(C)cc2)cc1 | x | 1 | 15 | -3
C1CCC(C(CC2CCCCN2)C2CCCCC2)CC1 (stereo not drawn) | 58*! | 3 | -4 | -12
COc1ccc(-c2csc3nc(-c4cccnc4)nc(Cl)c23)cc1OC | -6 | -1 | 36 | 53*
O=C(c1ccccn1)N1CC[C@H]2[C@H](CO)Nc3ccc(-c4ccc(F)cc4)cc3[C@H]21 | -2 | x | x | x
CCCNC(=O)N1[C@H](CO)[C@@H](c2ccccc2-c2ccc(OC)cc2)[C@@H]1C#N | 9 | x | x | x
CCN1C(=O)/C(=C/c2nc3ccccc3c(=O)n2-c2ccc(C)cc2)c2ccccc21 | 36 | -2 | 13 | 67*
COc1ccc(CCNC(=O)c2cc(C(=O)c3cc(Cl)ccc3O)cn(CCc3ccc(OC)cc3)c2=O)cc1 | 6 | 2 | 17 | 46
O=C(CCS(=O)(=O)c1ccc(Cl)cc1)N1CCCc2ccccc21 | 0 | 10 | 65* | 53*
O=C(CCN1CCCCC1)NCC[C@H]1CC[C@H](NS(=O)(=O)c2cccc(F)c2)[C@@H](CO)O1 | -6 | x | x | x
Cc1noc(/C=C/Nc2ccc(F)cc2F)c1[N+](=O)[O-] | -108 | 0 | -15 | -6
O=C(Nc1ccccc1-c1nnn(CC(=O)N2CCc3ccccc3C2)n1)C1CCC1 | x | -3 | x | 71*
Cc1noc(C)c1S(=O)(=O)N(C)C[C@@H]1OCCCC[C@@H](C)Oc2ccc(NC(=O)Cc3ccccc3)cc2C(=O)N([C@H](C)CO)C[C@@H]1C | -1 | x | x | x
CCc1nnc(NC(=O)CCC(=O)N2CCN(C3c4ccccc4-c4ccccc43)CC2)s1 | 10 | -5 | 78* | 70*
Cc1ccc(CSc2nc3ccncc3n2CC(=O)Nc2cc(C)cc(C)c2)cc1 | -54 | 3 | -60 | -1
O=C(C1CC1)N1C[C@@H]2N[C@H](C1)C2c1ccc(-c2ccccc2F)cc1 (stereo partly drawn) | 88*! | x | x | x
COc1ccc2c3c(n(C)c2c1)[C@@H](CO)N(C(C)=O)CC31CCN(S(=O)(=O)c2ccccc2)CC1 | 0 | x | x | x
Cc1cc(/C(N)=N/OC(=O)c2cccc(Cl)c2)no1 | -62 | -4 | -41 | -18
C[C@H](CO)N1C[C@H](C)[C@@H](CN(C)Cc2ccc(C(F)(F)F)cc2)Oc2ccc(NC(=O)C3CC3)cc2CC1=O | 1 | x | x | x
Cc1c(C)n(Cc2ccccc2)c2ncnc(Cl)c12 | 8 | 13 | 38 | 65*
